# Data from the supplement of paper PMC6555819.
# Legend:
# Assay in all cases: PBM binding z-score (relative to random genomic background probes); higher = stronger binding; sequences stand for … in GC…GCGATTGACAGCGTAGAATGAAGG
# [1] = tested on: FXR:RXRa (NR concentration 270 nM, RXRa partner concentration 90 nM)
# Procedure, shortened: (§1)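 Random background probes are the reference for binding z-scores. These scores derive from regression-normalized fluorescence on custom Agilent 4×180K protein-binding microarrays incubated 1 h with ligand-free nuclear receptor dimers. Binding was detected with antibodies against each partner (one per run).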
# [2] = tested on: LXRa:RXRa (NR concentration 270 nM, RXRa partner concentration 90 nM)
# Procedure, shortened: as §1
# [3] = tested on: LXRa homodimer (NR concentration 270 nM)
# Procedure, shortened: as §1
# [4] = tested on: LXRb:RXRa (NR concentration 270 nM, RXRa partner concentration 90 nM)
# Procedure, shortened: as §1
# [5] = tested on: LXRb homodimer (NR concentration 270 nM)
# Procedure, shortened: as §1
# [6] = tested on: PPARg:RXRa (NR concentration 180 nM, RXRa partner concentration 90 nM)
# Procedure, shortened: as §1
# [7] = tested on: PPARg:RXRa 270nM:90nM, anti-RXR (NR concentration 270 nM, RXRa partner concentration 90 nM)
# Procedure, shortened: as §1
# [8] = tested on: PPARg:RXRa 30nM:10nM, anti-RXR (NR concentration 30 nM, RXRa partner concentration 10 nM)
# Procedure, shortened: as §1
# [9] = tested on: PPARg:RXRa 90nM:30nM, anti-RXR (NR concentration 90 nM, RXRa partner concentration 30 nM)
# Procedure, shortened: as §1
# [10] = tested on: PPARg:RXRa DBDmut IVT, anti-RXR (DBD mutation: RXRa K156A/R161A, NR concentration 270 nM, RXRa partner concentration 90 nM)
# Procedure, shortened: as §1
# [11] = tested on: PPARg:RXRa IVT, anti-PPARg (NR concentration 270 nM, RXRa partner concentration 90 nM)
# Procedure, shortened: as §1
# [12] = tested on: PPARg DBDmut:RXRa IVT, anti-PPARg (DBD mutation: PPARg1 K132A/R137A, NR concentration 270 nM, RXRa partner concentration 90 nM)
# Procedure, shortened: as §1
# [13] = tested on: PPARg DBDmut IVT, anti-PPARg (DBD mutation: PPARg1 K132A/R137A, NR concentration 270 nM)
# Procedure, shortened: as §1
# [14] = tested on: PPARg homodimer (NR concentration 180 nM)
# Procedure, shortened: as §1
# [15] = tested on: PXR:RXRa (NR concentration 270 nM, RXRa partner concentration 90 nM)
# Procedure, shortened: as §1
# [16] = tested on: PXR homodimer (NR concentration 270 nM)
# Procedure, shortened: as §1
# [17] = tested on: RARa:RXR (NR concentration 270 nM, RXRa partner concentration 90 nM)
# Procedure, shortened: as §1
# [18] = tested on: RARa homodimer (NR concentration 270 nM)
# Procedure, shortened: as §1
# [19] = tested on: RARb:RXRa (NR concentration 270 nM, RXRa partner concentration 90 nM)
# Procedure, shortened: as §1
Sequence,PBM binding z-score [1],PBM binding z-score [2],PBM binding z-score [3],PBM binding z-score [4],PBM binding z-score [5],PBM binding z-score [6],PBM binding z-score [7],PBM binding z-score [8],PBM binding z-score [9],PBM binding z-score [10],PBM binding z-score [11],PBM binding z-score [12],PBM binding z-score [13],PBM binding z-score [14],PBM binding z-score [15],PBM binding z-score [16],PBM binding z-score [17],PBM binding z-score [18],PBM binding z-score [19]
AGAATGAGGTTAACAAAGATCAGGGAAACGCTTG,2.66,5.37,0.105,2.63,-0.171,2.62,2.59,1.09,1.88,3.76,3.12,0.964,0.512,0.76,1.72,0.159,2.07,1.01,2.01
CCTGCTAGGTCATGGTCAGGTAATCTACAGTATG,3.64,2.62,0.355,1.7,-0.354,2.37,2.82,0.671,1.75,4.45,3.79,0.801,0.0323,1.72,1.78,-0.0214,2.55,0.209,4.04
GCTAGTTGGTCAGTAAATGGTCACACACCGGTCG,0.041,-0.126,-0.00637,-0.244,-0.204,0.366,-0.00235,-0.52,-0.282,0.302,0.493,0.157,0.192,0.621,-0.0876,-0.353,0.368,0.255,1.2
CCTACTGGGGCAAAGGTCATTGATTCCAATGCTC,4.69,5.21,2.93,4.78,0.406,12,10,9.73,11.1,6.11,7.2,0.312,-0.624,2.42,5.6,0.979,6.37,0.341,4.66
CATACAGGGTAAGCTAGGCCAGAGTAGGGACGGC,0.167,0.793,-0.335,-0.589,-0.153,0.575,-0.433,-0.335,-0.43,0.432,0.87,-0.00431,-0.34,-0.902,-0.7,-0.446,-0.142,0.0109,0.588
ATCTGTAGGTTATCGGGTCATTCAGTTTGCGCAT,3.02,3.6,2.79,3.06,1.36,3.9,4.43,1.41,3.37,4.65,5.29,1.81,1.76,2.43,3.86,7.32,3.93,1.11,2.71
TGAATGAGGTTTAAGATCAGGGAACGTGGCGTCG,-0.267,-0.0856,-0.566,-0.625,-0.285,0.663,1.49,0.74,1.15,-0.249,0.242,0.0033,-0.732,-0.165,-0.2,-0.311,-0.216,-0.194,0.0151
CCTACTGGGCCATTCAGAGGTCATTGTTCATATG,2.55,4.4,6.96,3.77,0.5,1.98,3.18,0.535,2.16,4.55,4.17,0.178,-0.495,2.5,4.71,2.33,4.2,0.216,2.97
CCGACTTGGGCAAAGGTTACCATACTCAGTACGA,0.847,1.32,0.214,1.68,-0.6,6.45,6.29,5.67,7.54,0.755,2.56,-0.26,-0.659,0.915,1.45,0.0117,2.35,-0.0307,1.92
TCTAGTTGGTCAAAGGCCACACACTCGAAATGCG,0.691,0.811,0.139,0.867,-0.181,6.54,7.01,6.34,7.68,2.18,3.17,0.393,0.329,1.01,0.772,0.0843,1.28,0.063,1.95
TGACTGAGGTTAAAGATCAGGGAACGTGGCGTCG,2.91,2.35,-0.224,1.69,-0.22,3.09,3.98,2.03,3.59,-0.162,1.61,0.314,0.079,0.216,2.03,-0.418,2.68,-0.102,2.05
CCTAGTTGGTCAAGGTCTCACACGCTATAGGTAC,0.271,0.379,0.569,0.343,0.483,0.786,1.09,0.321,0.561,1.7,1.75,-0.0151,0.765,1.47,0.365,0.749,0.511,1.56,1.48
CAAACTAGGTCAAAGGTCAAAGCCGAGCCAACCA,8.47,7.19,5.21,7.3,2.55,13.1,11.3,13.6,13,8.36,8.57,2.64,1.45,4.45,6.85,1.41,9.13,2.5,5.94
AATTCAGGGTCACTAGGCCAGAGTAGGTACGAAT,6.96,6.2,1.95,4.99,1.68,9.15,7.59,4.55,6.76,4.91,6.4,5.15,2.77,4.18,4.19,0.429,5.62,1.32,4.89
CAATCTAGGTCAAAGGTCAAAGTCGAGCCAACCA,8.46,7.47,6.51,7.41,3.28,14,11.2,12.9,13.1,8.91,9.32,3.79,6.44,3.41,6.92,1.82,8.3,1.8,5.89
TCATATAGGTAATAGGTGAAAGTCGGTGTGGTAA,1.15,1.11,0.316,1.18,0.0131,6.6,6.84,6.19,7.27,4.73,4.33,0.889,1.42,1.61,0.866,0.435,1.56,1.65,0.581
